Consider 40 compounds from PubChem BioAssay (NCATS).

Records with an inconclusive call do not appear. Entries that show only a call come without a potency. Activity calls are given as the source filed them. The call rests on the fitted dose curve; in most records, active means well fitted cell-killing curve with a large enough effect; inconclusive means small, poorly fitted or top-dose-only effect, or effect the other way; inactive means no such curve, though single readings can be large or run the other way.
Potency means the concentration at half of the fitted maximal effect.

This test in a line: Quantitative High-Throughput drug screen in 47 multiple myeloma cell lines against the NCATS MIPE library collection: MOLP8_DSMZ cell viability assay (AID 1918977). Further: nearly all actives have a fitted effect of over 45% in size. The settings on record: MOLP8 myeloma viability, CellTiter-Glo ATP luminescence, 48 h; series mostly up to 45.8 µM. An excerpt:
PI: Beverly A. Mock Ph.D.
Laboratory of Cancer Biology and Genetics,
Center for Cancer Research, National Cancer Institute,
National Institute of Health, Bethesda, Maryland
Drug resistance and disease progression are common in multiple myeloma (MM) patients, underscoring the need for new therapeutic combinations. […] We hypothesized that effective combinations would reduce MYC expression and enhance p16 activity. […] These preclinical data identify potentially useful drug combinations for evaluation in drug-resistant MM and reveal potential mechanisms of combined drug sensitivity.
Described herein is the primary MIPE qHTS used to cherrypick compounds. Validated compounds were then further tested for potential synergistic activiy.
[1] Peat TJ, Gaikwad SM, Dubois W, Gyabaah-Kessie N, Zhang S, Gorjifard S, Phyo Z, Andres M, Hughitt VK, Simpson RM, Miller MA, Girvin AT, Taylor A, Williams D, D'Antonio N, Zhang Y, Rajagopalan A, Flietner E, Wilson K, Zhang X, Shinn P, Klumpp-Thomas C, McKnight C, Itkin Z, Chen L, Kazandijian D, Zhang J, Michalowski AM, Simmons JK, Keats J, Thomas CJ, Mock BA. Drug combinations identified by high-throughput screening promote cell cycle transition and upregulate Smad pathways in myeloma. Cancer Lett. 2023 Aug 1;568:216284. doi: 10.1016/j.canlet.2023.216284. Epub 2023 Jun 24. PMID: 37356470; PMCID: PMC10408729.
SEQUENCE No. (e.g., 1, 2, 3, etc.); […] (e.g., Cells, Incubation, Reagent, etc.); VALUE and DESCRIPTION.
1; Cells; 5 uL; white, solid bottom 1536-well Greiner assay plate.
2; Compounds; 23 nL; Kalypsis pin tool (Wako USA) equipped with a 1536-well pin head to transfer to the assay plates.
3; Incubation; 48 hours; 37C incubation.
4; Reagent;5uL; CellTiter Glo (Promega).
5; Detector; 425V; Luminescence; Viewlux PerkinElmer.
NOTES (numbers refer to Sequence numbers above)
1. The cell-based screening methods employed in this study were like those previously published. Briefly, the corresponding myeloma cell lines were screened in 1,536-well plates with 500 cells, 5-uL per well for inhibition of cell viability (assessed by measuring ATP levels with CellTiterGlo).
2. NCATS MIPE 4.0 library of approved and investigational drugs were added using the Kalypsis pin tool. Wells treated with DMSO only for 100% viability and media only for 0% viability were used as controls.
3. The assay plates were covered and incubated for 48 hours in a 37C, 5% CO2 incubator with controlled humidity.
4. After 48 hours, CellTilter-GloTM luminescent substrate mix (Promega) reagent was added to the assay plate and plates we incubated for 5 min at room temperature.
5. Signal was measured as median relative luminescence units on a ViewLux (PerkinElmer) multiplate reader.
[1] Heske CM, Davis MI, Baumgart JT, Wilson K, Gormally MV, Chen L, Zhang X, Ceribelli M, Duveau DY, Guha R, Ferrer M, Arnaldez FI, Ji J, Tran HL, Zhang Y, Mendoza A, Helman LJ, Thomas CJ. Matrix Screen Identifies Synergistic Combination of PARP Inhibitors and Nicotinamide Phosphoribosyltransferase (NAMPT) Inhibitors in Ewing Sarcoma. Clin Cancer Res. 2017 Dec 1;23(23):7301-7311. doi: 10.1158/1078-0432.CCR-17-1121. Epub 2017 Sep 12. PMID: 28899971; PMCID: PMC6636827.
(In ATP-based viability assays light output follows the ATP content of the culture.)
Turning to `CCCN[C@H]1CCc2nc(N)sc2C1`, the Potency result is “inactive”.

As to `Cc1ccnc2c1NC(=O)c1cccnc1N2C1CC1`, the Potency result was “inactive”.

For the compound `Nc1nc(N)nc(-c2cc(Cl)ccc2Cl)n1`, the Potency result was “inactive”.

With `COC(=O)Nc1nc2ccc(Sc3ccccc3)cc2[nH]1`, the Potency is 13.2 µM (active).

Turning to `COc1ncnc(NS(=O)(=O)c2ccc(N)cc2)c1OC`, the Potency result was “inactive”.

Regarding `O=C(O)CSCC(=O)NC1CCSC1=O` (stereo not given), the Potency entry was “inactive”.

Regarding `CN1CCN(c2c(F)cc3c(=O)c(C(=O)O)cn4c3c2OCN4C)CC1`, the Potency entry is “inactive”.

On to `C[C@@H]1CN(c2c(F)c(N)c3c(=O)c(C(=O)O)cn(C4CC4)c3c2F)C[C@H](C)N1`, for which the Potency result was “inactive”.

`O=C(O)c1cn(C2CC2)c2cc(N3CCNCC3)c(F)cc2c1=O`: the Potency result was “inactive”.

As for `CCOC(=O)[C@H](CCc1ccccc1)N[C@H]1CCc2ccccc2N(CC(=O)O)C1=O`, the Potency was 18.7 µM (active).

For the compound `COc1cccc(N(C)C(=S)Oc2ccc3c(c2)CCCC3)n1`, the Potency entry is “inactive”.

Turning to `CCC(=O)O[C@]1(C(=O)CCl)[C@@H](C)C[C@H]2[C@@H]3CCC4=CC(=O)C=C[C@]4(C)[C@@]3(F)[C@@H](O)C[C@@]21C`, the Potency entry was “inactive”.

For the compound `O=C(O)C1CCCN(CCC=C(c2ccccc2)c2ccccc2)C1` (stereo not given), the Potency was 0.0059 µM (active).

With `CCc1cc(C(N)=S)ccn1`, the Potency entry was “inactive”.

Take `COc1c(N2CCNC(C)C2)c(F)cc2c(=O)c(C(=O)O)cn(C3CC3)c12` (stereo not given): the Potency entry was “inactive”.

As for `CCCCc1oc2ccc(NS(C)(=O)=O)cc2c1C(=O)c1ccc(OCCCN(CCCC)CCCC)cc1`, the Potency was 16.6 µM (active).

Regarding `CC(N)C12CC3CC(CC(C3)C1)C2` (stereo not given), the Potency entry was “inactive”.

As for `O=c1cc(O)c(Cl)c[nH]1`, the Potency result was “inactive”.

For `Nc1[nH]c(=O)ncc1F`, the Potency entry was “inactive”.

As to `CCN[C@H]1C[C@H](C)S(=O)(=O)c2sc(S(N)(=O)=O)cc21`, the Potency entry is “inactive”.

With `COc1ccccc1OCC(O)COC(N)=O` (stereo not given), the Potency entry is “inactive”.

`Cc1ccc(S(=O)(=O)N[C@@H](Cc2ccccc2)C(=O)CCl)cc1`: the Potency is 14.8 µM (active).

As for `NC(=O)c1cccnc1`, the Potency result is “inactive”.

As for `N=C(N)c1ccc(OCCCCCOc2ccc(C(=N)N)cc2)cc1`, the Potency is 5.26 µM (active).

For `CC(=O)Oc1ccccc1C(=O)Nc1ncc([N+](=O)[O-])s1`, the Potency is 34 µM (active).

Consider `C[C@@H](NCCCc1cccc(C(F)(F)F)c1)c1cccc2ccccc12`, for which the Potency entry is “inactive”.

In the case of `CN(C)c1ccc(C(=C2C=CC(=[N+](C)C)C=C2)c2ccc(N(C)C)cc2)cc1`, the Potency was 0.0526 µM (active).

Turning to `Cc1nnc(C(=O)NC(C)(C)c2nc(C(=O)NCc3ccc(F)cc3)c(O)c(=O)n2C)o1`, the Potency entry is “inactive”.

As to `COc1cc(NCc2ccc3nc(N)nc(N)c3c2C)cc(OC)c1OC`, the Potency is 5.26 µM (active).

In the case of `COc1cnc(NS(=O)(=O)c2ccc(N)cc2)nc1`, the Potency entry is “inactive”.

For `NCCCC(O)(P(=O)(O)O)P(=O)(O)O`, the Potency result was “inactive”.

In the case of `COc1cc2ncnc(Nc3cccc(Cl)c3)c2cc1OC`, the Potency was 20.9 µM (active).

Turning to `CNCC[C@H](Oc1cccc2ccccc12)c1cccs1`, the Potency is 18.7 µM (active).

In the case of `O=C(O)c1cccnc1`, the Potency entry was “inactive”.

As to `NNC(=O)c1ccncc1`, the Potency entry is “inactive”.

Regarding `CCC(=O)O[C@]1(C(=O)SCF)[C@H](C)C[C@H]2[C@@H]3C[C@H](F)C4=CC(=O)C=C[C@]4(C)[C@@]3(F)[C@@H](O)C[C@@]21C`, the Potency entry was “inactive”.

Take `NC1(c2ccc(-c3nc4ccn5c(=O)[nH]nc5c4cc3-c3ccccc3)cc2)CCC1`: the Potency is 3.72 µM (active).

In the case of `N[C@@H](C(=O)N[C@@H]1C(=O)N2C(C(=O)O)=C(Cl)CS[C@H]12)c1ccccc1`, the Potency result was “inactive”.

In the case of `NC(=O)N1c2ccccc2CC(=O)c2ccccc21`, the Potency entry is “inactive”.

For `COc1cc(NS(=O)(=O)c2ccc(N)cc2)nc(OC)n1`, the Potency entry was “inactive”.
